Source: the supplement of paper PMC7411054
Structures can show the parent of a compound that is named as a salt.

Assays:
Assay in all cases: phenotypically active (imaging signature differs from DMSO and reproducible) at any of 0.3-9 uM (binary (1 = active, 0 = inactive)); higher = active
Conditions in all cases: treatment time: 24 h
A549-ACTB-RAB5A = test system: A549-ACTB-RAB5A
Procedure, shortened: (§1)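 Cells from fifteen gene-edited reporter lines (A549, HepG2 and WPMY1) were treated for 24 h at 0.3, 1, 3 or 9 µM and imaged live, four wells per condition. Features were normalised per well to solvent control wells. A condition deviated if ≥3 of 4 wells passed the 95th percentile of control Euclidean distances and was reproducible if its median replicate Pearson correlation beat the 95th percentile of non-replicates; phenotypic activity needed both.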

A549-CANX-COX4 = test system: A549-CANX-COX4
Procedure, shortened: as §1

A549-GM130-SQSTM1 = test system: A549-GM130-SQSTM1
Procedure, shortened: as §1

A549-TP53BP1-CLTA = test system: A549-TP53BP1-CLTA
Procedure, shortened: as §1

A549-TUBA1B-RELA = test system: A549-TUBA1B-RELA
Procedure, shortened: as §1

HepG2-ACTB-RAB5A = test system: HepG2-ACTB-RAB5A
Procedure, shortened: as §1

HepG2-CANX-COX4 = test system: HepG2-CANX-COX4
Procedure, shortened: as §1

HepG2-GM130-SQSTM1 = test system: HepG2-GM130-SQSTM1
Procedure, shortened: as §1

HepG2-TP53BP1-CLTA = test system: HepG2-TP53BP1-CLTA
Procedure, shortened: as §1

HepG2-TUBA1B-RELA = test system: HepG2-TUBA1B-RELA
Procedure, shortened: as §1

WPMY1-ACTB-RAB5A = test system: WPMY1-ACTB-RAB5A
Procedure, shortened: as §1

WPMY1-CANX-COX4 = test system: WPMY1-CANX-COX4
Procedure, shortened: as §1

WPMY1-GM130-SQSTM1 = test system: WPMY1-GM130-SQSTM1
Procedure, shortened: as §1

WPMY1-TP53BP1-CLTA = test system: WPMY1-TP53BP1-CLTA
Procedure, shortened: as §1

WPMY1-TUBA1B-RELA = test system: WPMY1-TUBA1B-RELA
Procedure, shortened: as §1

Measured: phenotypically active

CCCCCCCCCC(=O)O[C@H]1CC[C@H]2[C@@H]3CCC4=CC(=O)CC[C@@H]4[C@H]3CC[C@]12C [nandrolone-decanoate]
inactive: A549-ACTB-RAB5A 0 | A549-CANX-COX4 0 | A549-GM130-SQSTM1 0 | A549-TP53BP1-CLTA 0 | A549-TUBA1B-RELA 0 | HepG2-ACTB-RAB5A 0 | HepG2-CANX-COX4 0 | HepG2-GM130-SQSTM1 0 | HepG2-TP53BP1-CLTA 0 | HepG2-TUBA1B-RELA 0 | WPMY1-ACTB-RAB5A 0 | WPMY1-CANX-COX4 0 | WPMY1-GM130-SQSTM1 0 | WPMY1-TP53BP1-CLTA 0 | WPMY1-TUBA1B-RELA 0

C/C=C1/C[N+]2(C)CC[C@]34C(=C(C=O)[C@H]1C[C@@H]32)Nc1ccccc14 (stereo not given in full) [Fluorocurarine chloride]
inactive: A549-ACTB-RAB5A 0 | A549-CANX-COX4 0 | A549-GM130-SQSTM1 0 | A549-TP53BP1-CLTA 0 | A549-TUBA1B-RELA 0 | HepG2-ACTB-RAB5A 0 | HepG2-CANX-COX4 0 | HepG2-GM130-SQSTM1 0 | HepG2-TP53BP1-CLTA 0 | HepG2-TUBA1B-RELA 0 | WPMY1-ACTB-RAB5A 0 | WPMY1-CANX-COX4 0 | WPMY1-GM130-SQSTM1 0 | WPMY1-TP53BP1-CLTA 0 | WPMY1-TUBA1B-RELA 0

O=C1CN=C(c2ccccc2)c2cc(Cl)ccc2N1CC(F)(F)F [halazepam]
inactive: A549-ACTB-RAB5A 0 | A549-CANX-COX4 0 | A549-GM130-SQSTM1 0 | A549-TP53BP1-CLTA 0 | A549-TUBA1B-RELA 0 | HepG2-ACTB-RAB5A 0 | HepG2-CANX-COX4 0 | HepG2-GM130-SQSTM1 0 | HepG2-TP53BP1-CLTA 0 | HepG2-TUBA1B-RELA 0 | WPMY1-ACTB-RAB5A 0 | WPMY1-CANX-COX4 0 | WPMY1-GM130-SQSTM1 0 | WPMY1-TP53BP1-CLTA 0 | WPMY1-TUBA1B-RELA 0

C[C@]12COC(=O)C[C@@H]1CC[C@@H]1[C@@H]2CC[C@@]2(C)[C@H]1CC[C@]2(C)O [oxandrolone]
inactive: A549-ACTB-RAB5A 0 | A549-CANX-COX4 0 | A549-GM130-SQSTM1 0 | A549-TP53BP1-CLTA 0 | A549-TUBA1B-RELA 0 | HepG2-ACTB-RAB5A 0 | HepG2-CANX-COX4 0 | HepG2-GM130-SQSTM1 0 | HepG2-TP53BP1-CLTA 0 | HepG2-TUBA1B-RELA 0 | WPMY1-ACTB-RAB5A 0 | WPMY1-CANX-COX4 0 | WPMY1-GM130-SQSTM1 0 | WPMY1-TP53BP1-CLTA 0 | WPMY1-TUBA1B-RELA 0

CNCC(O)c1ccc(O)c(OC)c1 (stereo not drawn) [Metanephrine hydrochloride DL]
inactive: A549-ACTB-RAB5A 0 | A549-CANX-COX4 0 | A549-GM130-SQSTM1 0 | A549-TP53BP1-CLTA 0 | A549-TUBA1B-RELA 0 | HepG2-ACTB-RAB5A 0 | HepG2-CANX-COX4 0 | HepG2-GM130-SQSTM1 0 | HepG2-TP53BP1-CLTA 0 | HepG2-TUBA1B-RELA 0 | WPMY1-ACTB-RAB5A 0 | WPMY1-CANX-COX4 0 | WPMY1-GM130-SQSTM1 0 | WPMY1-TP53BP1-CLTA 0 | WPMY1-TUBA1B-RELA 0

C=C(C)[C@H]1CN[C@H](C(=O)O)[C@H]1CC(=O)O [Kainic acid]
inactive: A549-ACTB-RAB5A 0 | A549-CANX-COX4 0 | A549-GM130-SQSTM1 0 | A549-TP53BP1-CLTA 0 | A549-TUBA1B-RELA 0 | HepG2-ACTB-RAB5A 0 | HepG2-CANX-COX4 0 | HepG2-GM130-SQSTM1 0 | HepG2-TP53BP1-CLTA 0 | HepG2-TUBA1B-RELA 0 | WPMY1-ACTB-RAB5A 0 | WPMY1-CANX-COX4 0 | WPMY1-GM130-SQSTM1 0 | WPMY1-TP53BP1-CLTA 0 | WPMY1-TUBA1B-RELA 0

C[N+]1([O-])[C@@H]2C[C@@H](OC(=O)[C@H](CO)c3ccccc3)C[C@H]1[C@@H]1O[C@@H]12 (stereo not given in full) [Genoscopolamine HBr]
inactive: A549-ACTB-RAB5A 0 | A549-CANX-COX4 0 | A549-GM130-SQSTM1 0 | A549-TP53BP1-CLTA 0 | A549-TUBA1B-RELA 0 | HepG2-ACTB-RAB5A 0 | HepG2-CANX-COX4 0 | HepG2-GM130-SQSTM1 0 | HepG2-TP53BP1-CLTA 0 | HepG2-TUBA1B-RELA 0 | WPMY1-ACTB-RAB5A 0 | WPMY1-CANX-COX4 0 | WPMY1-GM130-SQSTM1 0 | WPMY1-TP53BP1-CLTA 0 | WPMY1-TUBA1B-RELA 0

CC(=O)O[C@H]1C[C@@H]2CC[C@@H]3[C@H](CC[C@@]4(C)[C@H]3C[C@H]([N+]3(C)CCCCC3)[C@@H]4OC(C)=O)[C@@]2(C)C[C@@H]1[N+]1(C)CCCCC1 [pancuronium]
inactive: A549-ACTB-RAB5A 0 | A549-CANX-COX4 0 | A549-GM130-SQSTM1 0 | A549-TP53BP1-CLTA 0 | A549-TUBA1B-RELA 0 | HepG2-ACTB-RAB5A 0 | HepG2-CANX-COX4 0 | HepG2-GM130-SQSTM1 0 | HepG2-TP53BP1-CLTA 0 | HepG2-TUBA1B-RELA 0 | WPMY1-ACTB-RAB5A 0 | WPMY1-CANX-COX4 0 | WPMY1-GM130-SQSTM1 0 | WPMY1-TP53BP1-CLTA 0 | WPMY1-TUBA1B-RELA 0

COc1ccc2c3c1O[C@H]1C(=O)CC[C@H]4[C@@H](C2)N(C)CC[C@]314 [hydrocodone]
inactive: A549-ACTB-RAB5A 0 | A549-CANX-COX4 0 | A549-GM130-SQSTM1 0 | A549-TP53BP1-CLTA 0 | A549-TUBA1B-RELA 0 | HepG2-ACTB-RAB5A 0 | HepG2-CANX-COX4 0 | HepG2-GM130-SQSTM1 0 | HepG2-TP53BP1-CLTA 0 | HepG2-TUBA1B-RELA 0 | WPMY1-ACTB-RAB5A 0 | WPMY1-CANX-COX4 0 | WPMY1-GM130-SQSTM1 0 | WPMY1-TP53BP1-CLTA 0 | WPMY1-TUBA1B-RELA 0

C[C@@H]1O[C@H](C[N+](C)(C)C)C[C@H]1O [(+)-Muscarine iodide]
inactive: A549-ACTB-RAB5A 0 | A549-CANX-COX4 0 | A549-GM130-SQSTM1 0 | A549-TP53BP1-CLTA 0 | A549-TUBA1B-RELA 0 | HepG2-ACTB-RAB5A 0 | HepG2-CANX-COX4 0 | HepG2-GM130-SQSTM1 0 | HepG2-TP53BP1-CLTA 0 | HepG2-TUBA1B-RELA 0 | WPMY1-ACTB-RAB5A 0 | WPMY1-CANX-COX4 0 | WPMY1-GM130-SQSTM1 0 | WPMY1-TP53BP1-CLTA 0 | WPMY1-TUBA1B-RELA 0

NCC1(CC(=O)O)CCCCC1 [gabapentin]
inactive: A549-ACTB-RAB5A 0 | A549-CANX-COX4 0 | A549-GM130-SQSTM1 0 | A549-TP53BP1-CLTA 0 | A549-TUBA1B-RELA 0 | HepG2-ACTB-RAB5A 0 | HepG2-CANX-COX4 0 | HepG2-GM130-SQSTM1 0 | HepG2-TP53BP1-CLTA 0 | HepG2-TUBA1B-RELA 0 | WPMY1-ACTB-RAB5A 0 | WPMY1-CANX-COX4 0 | WPMY1-GM130-SQSTM1 0 | WPMY1-TP53BP1-CLTA 0 | WPMY1-TUBA1B-RELA 0
